Values joined by “and” are separate entries in the source; they are usually repeats but may differ in a detail not shown here. Equal values may be shown once. Inconclusive results are not listed. Active and inactive are the calls of the source. Unless noted, calls come from the whole dose curve; as a rule, active = well fitted curve in the direction sought with a large enough effect; inconclusive = small, poorly fitted or top-dose-only effect, or another doubt; inactive = no such curve, though single readings can be large; an effect the other way counts as inactive or inconclusive.

The target of assay [1] is Arylsulfatase A (Homo sapiens) (UniProt P15289). The assay is described as follows: qHTS screen for enhancers of Arylsulfatase A (ASA1): LOPAC Validation Assay (AID 720538). To be noted: outcome: dose series up to 57.5 µM. An outline of the steps:
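MLD patient fibroblasts (SV40, ASA-I179S), 1536-well; adhere 6 hrs; cpd 48h, 37 degree C, 5% CO2; pNCS 0.5mM final in lysis buffer, 14h RT; stop 1N NaOH final; fluor. Ex525/Em598.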

A short description of assay [2]: qHTS for compounds that reverse cellular toxicity of Amyloid beta (A-beta) peptide in yeast: LOPAC Validation Assay (AID 720559).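 Note: plate controls were DMSO for no effect and equimolar ferric chloride plus clioquinol rescue for full effect.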 An outline of the steps: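 Medium dispensed, compounds pinned, A-beta yeast suspension added; plates held at 30 C for 48 hr; absorbance measured at 600 nm to gauge growth; values scaled between DMSO and FeCl3/clioquinol (equimolar) controls.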

The nature of assay [3]: qHTS for Activators of Parkin Expression: LOPAC Validation Assay (NLuc Reporter) (AID 720572). An outline of the steps: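 NLuc signal, read 10 min after reagent and following a prior FLuc read, is normalized to DMSO (0) and positive controls (100%). Cells: neuronal Parkin-promoter coincidence reporter line; compounds tested 7-point, 24 h, 37 C, 5% CO2.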
Assay [4] in a line: qHTS for Activators of Parkin Expression: LOPAC Validation Assay (FLuc Reporter) (AID 720573). An outline of the steps: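 Cells seeded, 24 h; compounds pinned, 7-pt dose response; 24 h at 37 C/5% CO2; volume reduced; FLuc reagent 10 min RT; luminescence read. Normalization: DMSO = 0, positive control = 100%.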
For assay [5], the target named is T1, Hexokinase-4 (Homo sapiens) + Glucokinase regulatory protein (Homo sapiens) (UniProt P35557+Q14397). The assay is described as follows: qHTS assay for inhibitors of recombinant human GCK-GKRP interaction: Diaphorase-coupled assay (AID 743205). An outline of the steps: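 25 mM Hepes pH 7.6, 5 mM glucose, 0.4 mM ATP, 4 U/ml G6PDH; 10 nM each GST-GCK/FLAG-GKRP. Kinetic fluorescence read, 1/min × 30 min. Normalized: DMSO ± enzyme = max/min.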
T1 sequence (P35557 whole entry, looked up): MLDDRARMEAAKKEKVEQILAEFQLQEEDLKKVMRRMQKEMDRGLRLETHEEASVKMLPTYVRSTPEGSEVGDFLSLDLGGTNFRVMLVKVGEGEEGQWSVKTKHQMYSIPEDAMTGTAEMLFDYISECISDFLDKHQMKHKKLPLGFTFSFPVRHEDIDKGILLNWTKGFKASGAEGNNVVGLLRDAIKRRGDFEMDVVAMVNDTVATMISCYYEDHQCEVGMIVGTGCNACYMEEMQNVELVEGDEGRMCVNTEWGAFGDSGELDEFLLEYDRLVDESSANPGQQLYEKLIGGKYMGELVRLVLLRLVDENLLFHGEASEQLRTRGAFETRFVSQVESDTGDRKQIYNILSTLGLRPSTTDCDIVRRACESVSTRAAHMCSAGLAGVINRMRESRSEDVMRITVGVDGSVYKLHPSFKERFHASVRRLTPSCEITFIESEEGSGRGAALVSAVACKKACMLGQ
T1 sequence (Q14397 whole entry, looked up): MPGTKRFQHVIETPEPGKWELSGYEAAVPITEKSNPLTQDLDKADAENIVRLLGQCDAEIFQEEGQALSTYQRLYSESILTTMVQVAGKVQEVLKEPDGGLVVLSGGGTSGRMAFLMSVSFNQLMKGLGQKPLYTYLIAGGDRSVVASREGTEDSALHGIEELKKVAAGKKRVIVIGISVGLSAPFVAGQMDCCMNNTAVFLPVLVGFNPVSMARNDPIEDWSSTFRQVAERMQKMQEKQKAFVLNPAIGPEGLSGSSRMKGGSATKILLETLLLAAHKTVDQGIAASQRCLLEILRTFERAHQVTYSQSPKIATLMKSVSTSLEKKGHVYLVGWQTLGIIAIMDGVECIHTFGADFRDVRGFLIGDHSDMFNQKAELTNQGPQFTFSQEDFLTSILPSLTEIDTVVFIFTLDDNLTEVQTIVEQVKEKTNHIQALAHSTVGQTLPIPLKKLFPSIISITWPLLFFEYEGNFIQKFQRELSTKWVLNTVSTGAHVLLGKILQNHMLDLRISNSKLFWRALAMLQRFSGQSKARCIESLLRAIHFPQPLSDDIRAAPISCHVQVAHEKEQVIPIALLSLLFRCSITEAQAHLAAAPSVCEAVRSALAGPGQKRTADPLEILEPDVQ

In assay [6] the target is T1, Hexokinase-4 (Homo sapiens) + Glucokinase regulatory protein (Homo sapiens). The assay is described as follows: qHTS assay for inhibitors of recombinant human GCK-GKRP interaction: HTRF assay (AID 743207).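 Note: 0% = DMSO with GCK present and -100% = DMSO wells lacking GCK.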 An outline of the steps: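 5 nM GST-GCK + 5 nM FLAG-GKRP + 2 uM S6P, pH 7.1 buffer (25 mM Hepes, 2 mM MgCl2, 25 mM KCl, 1 mM DTT, Tween/BSA); pin-transferred cpd; anti-FLAG XL665/anti-GST K; 60 min RT; HTRF.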

Assay [7] can be described thus: qHTS Assay for Identifying Gametocytocidal Compounds (AID 743244).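 Note: % is set by controls: 0 for no effect and ±100 for the full control effect; actives lower the fluorescent signal which means gametocytes are killed.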 Particulars: P. falciparum 3D7 stage III-V gametocytes, alamarBlue, 72 h; max response: stronger effect = lower value. An outline of the steps:
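P. falciparum 3D7 stage III–V gametocytes (20,000 cells/well) were exposed to compounds for 72 h at 37 °C, 5% CO2. AlamarBlue was then added for 24 h; decreased resorufin fluorescence (Ex 525/Em 598 nm) indicated loss of viability.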

A short description of assay [8]: qHTS profiling of the MIPE4 collection as inhibitors of Plasmodium falciparum (3D7) proliferation (AID 743344; call rule not given here;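 note: scaled between DMSO vehicle wells and 0.29 µM artemisinin as full inhibition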). Particulars: P. falciparum 3D7 in erythrocytes, SYBR Green DNA fluorescence, 72 h; at 28.5 µM (top of the series) unless noted. An outline of the steps: (§1)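 Parasite DNA was quantified by SYBR Green I fluorescence (ex 485, em 535 nm) after overnight lysis in saponin/Triton buffer at room temperature. Cultures at 0.3% parasitemia and 2.5% hematocrit were first exposed to compound for 72 h at 37 C; signals were normalised to artemisinin (0.29 uM) and vehicle wells.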

Assay [9] in a line: qHTS profiling of the MIPE4 collection as inhibitors of Plasmodium falciparum (DD2) proliferation (AID 743345; call rule not given here). Particulars: P. falciparum Dd2 in erythrocytes, SYBR Green DNA, 72 h; at 28.5 µM (top of the series) unless noted. The gist of the method: as §1
Assay [10] is described as follows: qHTS profiling of the MIPE4 collection as inhibitors of Plasmodium falciparum (DD2) proliferation (Rep 2) (AID 743346; call rule not given here). To be noted: P. falciparum Dd2 in erythrocytes, SYBR Green DNA, 72 h; at 28.5 µM (top of the series) unless noted. An outline of the steps: as §1
The nature of assay [11]: qHTS profiling of the MIPE4 collection as inhibitors of Plasmodium falciparum (HB3) proliferation (AID 743347; call rule not given here;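 note: plate controls were DMSO vehicle wells for no effect and artemisinin wells for full effect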). Particulars: P. falciparum HB3 in erythrocytes, SYBR Green DNA, 72 h; at 28.5 µM (top of the series) unless noted. The gist of the method:
as §1

Assay [12] is described as follows: qHTS assay for small molecule agonists of the antioxidant response element (ARE) signaling pathway measured by Nrf2-dependant transcriptional activity (AID 720636; active = well fitted curve in the direction sought with a large enough effect in the repeat runs; an effect the other way counts as inactive or inconclusive;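 note: HepG2 cells with an ARE-driven luciferase reporter; % of control where 0% means no effect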). An outline of the steps: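 Attachment 6 hr at 37 C, then compound versus DMSO vehicle for 16 hr in ARE-luc HepG2 cells (1% dialyzed FBS); luminescence recorded 30 min after ONE-Glo addition at room temperature.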

Assay [13] can be described thus: qHTS assay for small molecule agonists of the antioxidant response element (ARE) signaling pathway measured by Nrf2-dependant transcriptional activity - cell viability counter screen (AID 720653; active = well fitted curve in the direction sought with a large enough effect in the repeat runs; an effect the other way counts as inactive or inconclusive; note: % is set by controls: 0 for no effect and ±100 for the full control effect). Particulars: ARE-bla HepG2 viability, CellTiter-Glo ATP luminescence, 16 h; stronger effect = lower value. The gist of the method: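 ARE-bla HepG2 cells treated with compounds for 16 h at 37C; this counter screen measures viability as intracellular ATP by CellTiter-Glo luminescence after 30 min at room temperature.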

For assay [14], the target named is T1, Hexokinase-4 (Homo sapiens) + Glucokinase regulatory protein (Homo sapiens). The assay is described as follows: qHTS assay for inhibitors of recombinant human GCK-GKRP interaction: ADP-Glo assay (AID 743206).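 Note: plate controls were DMSO plus enzyme for no effect and no enzyme for full effect.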 The gist of the method: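 Pin-transferred compounds meet a 15 nM GST-GCK/15 nM FLAG-GKRP/2 uM S6P mix (dispense concentrations). ATP is then added to 0.4 mM final with 5 mM glucose, and the reaction runs 60 min at room temperature. ADP is quantified luminescently.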

Assay [15] can be described thus: qHTS assay for cell viability of HEK293 cells (AID 743288). Note: % is set by controls: 0 for no effect and ±100 for the full control effect; nearly all actives have a fitted effect of over 50% in size. Particulars: ATP luminescence (CellTiter-Glo), 18 h; max response: stronger effect = lower value. An outline of the steps:
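Viable-cell counts were inferred from luciferase-based ATP content in HEK293 cells seeded at 2,000/well, pre-incubated ≥5 h, then dosed with DMSO-solubilised compounds for 18 h at 37 C.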

A short description of assay [16]: qHTS assay for cell viability of the p53RE-bla HCT-116 cell line (AID 743292). Note: % is set by controls: 0 for no effect and ±100 for the full control effect; nearly all actives have a fitted effect of over 55% in size. The gist of the method: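 Compound-exposed HCT-116 (p53RE-bla) cells, 4,000 per well, were kept 16 h at 37 C following a 5 h preincubation. Cell number was estimated from total ATP by CellTiter-Glo luminescence read after 30 min at room temperature.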
Assay [17] in a line: qHTS assay for small molecule antagonists of the retinoid-related orphan receptor gamma (ROR-gamma) signaling pathway - cell viability counter screen (AID 720652; active = well fitted curve in the direction sought with a large enough effect in the repeat runs; an effect the other way counts as inactive or inconclusive;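 note: CHO reporter cells with doxycycline-induced ROR-gamma expression; compound exposure lasted 16 hr before ATP read; % is set by controls: 0 for no effect and ±100 for the full control effect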). An outline of the steps:
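CHO RORE-LUC/TET-ROR line, 1,000 cells/well, 37 C 5% CO2 5 hr; cpd or DMSO + doxycycline induction, 16 hr. CellTiter-Glo, 30 min RT, luminescence = ATP content.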

Chain of Arylsulfatase A (Homo sapiens) (P15289 whole entry, looked up): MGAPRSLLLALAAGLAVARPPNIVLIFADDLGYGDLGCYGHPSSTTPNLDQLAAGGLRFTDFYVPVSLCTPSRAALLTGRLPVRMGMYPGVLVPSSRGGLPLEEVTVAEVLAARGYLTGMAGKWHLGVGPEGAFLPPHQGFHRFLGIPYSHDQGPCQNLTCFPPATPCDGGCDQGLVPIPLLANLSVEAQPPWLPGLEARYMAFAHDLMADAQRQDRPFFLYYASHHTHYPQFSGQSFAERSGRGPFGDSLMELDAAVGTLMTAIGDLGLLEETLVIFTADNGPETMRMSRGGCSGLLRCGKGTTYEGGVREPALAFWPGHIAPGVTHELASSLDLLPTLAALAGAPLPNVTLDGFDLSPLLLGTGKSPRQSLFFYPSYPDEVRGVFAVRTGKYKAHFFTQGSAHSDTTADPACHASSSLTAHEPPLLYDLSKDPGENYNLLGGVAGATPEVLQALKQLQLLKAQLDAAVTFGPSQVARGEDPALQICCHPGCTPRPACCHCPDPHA

For `Nc1ccc(S(=O)(=O)Nc2ccnn2-c2ccccc2)cc1`, the result in [1], in assay [2], in assay [4], in [5] and in assay [6] was inactive. Further, the Potency entry in assay [3] was “inactive”. Moreover, in [7], the max response is 9.56% (inactive) and 18.4% (inactive). Also, in assay [8], the parasite growth, % of DMSO control came to 93.3%. Besides, the parasite growth remaining, % of DMSO control (lower = more inhibition) in assay [9] is 103%. For the same compound, the parasite growth, % of control (lower = inhibition) in assay [10] stood at 86.8%. The growth, % of control in assay [11] was 94.4%.
Regarding `O=C1CCc2cc(OCCCCc3nnnn3C3CCCCC3)ccc2N1`, the outcome in [1], in assay [2], in [4], in assay [5] and in [6] was inactive. The Potency result in assay [3] is “inactive”. Besides, the max response in assay [7] is 16.8% (inactive) and 6.18% (inactive). Moreover, the parasite growth, % of DMSO control in [8] was 90.8%. In addition, in [9], the parasite growth remaining, % of DMSO control (lower = more inhibition) was determined as 99.1%. Moreover, in assay [10], the parasite growth, % of control (lower = inhibition) is 115%. The compound further came in with a growth, % of control in assay [11] of 104%.
Consider `Cc1cn[nH]c1`, for which the result in [1], in [2], in [4], in assay [5] and in [6] was inactive. Further, in [3], the Potency result is “inactive”. Moreover, in assay [7], the max response was 28.3% (inactive) and 8.61% (inactive). The same compound registered a parasite growth, % of DMSO control in assay [8] of 5.44%. Further, the parasite growth remaining, % of DMSO control (lower = more inhibition) in assay [9] was 10%. Further, the parasite growth, % of control (lower = inhibition) in assay [10] is 6.63%. This compound also returned a growth, % of control in assay [11] of 8.35%.
As to `CNC[C@H](O)c1cccc(O)c1`, the outcome in [1], in [2], in [4], in assay [12], in assay [5] and in [14] was inactive. Besides, in assay [6], the outcome was inactive. Besides, the Potency entry in assay [3] and in [16] was “inactive” each time. Besides, the max response in assay [13] was -6.42% (inactive); in assay [7], -1.17% (inactive) and 7.6% (inactive); in [15], -12.3% (inactive). The compound also returned a parasite growth, % of DMSO control in assay [8] of 102%. Moreover, the parasite growth remaining, % of DMSO control (lower = more inhibition) in assay [9] turned out to be 98.1%. For the same compound, the parasite growth, % of control (lower = inhibition) in assay [10] turned out to be 94.6%. The compound also came in with a growth, % of control in assay [11] of 92.6%.
Regarding `CCCC(CCC)C(=O)O`, the outcome in [1], in assay [2], in [12] and in assay [17] was inactive. For the same compound, the max response in [13] is -3.17% (inactive) and -14.3% (inactive) and -4.27% (inactive); in assay [7] it was 8.46% (inactive) and 5.84% (inactive); in [15] it was 3.06% (inactive) and -3.28% (inactive) and -9.08% (inactive). Moreover, in assay [16], the Potency entry is “inactive”. The parasite growth remaining, % of DMSO control (lower = more inhibition) in assay [9] was found to be 103%. In [10], the parasite growth, % of control (lower = inhibition) was determined as 148%.
For `NCCCC(N)(C(=O)O)C(F)F` (stereo unspecified), the result in [1], in [2], in assay [4], in [5] and in assay [6] was inactive. Also, the Potency entry in [3] is “inactive”. The max response in assay [7] is 5.66% (inactive) and 8.03% (inactive). For the same compound, in assay [8], the parasite growth, % of DMSO control came out at 98%. For the same compound, the parasite growth remaining, % of DMSO control (lower = more inhibition) in assay [9] came to 95.9%. Also, in assay [10], the parasite growth, % of control (lower = inhibition) is 157%. Further, the growth, % of control in [11] came to 107%.
Turning to `CCCCNc1cc(C(=O)O)cc(S(N)(=O)=O)c1Oc1ccccc1`, the outcome in assay [1], in assay [2], in assay [4], in [5] and in [6] was inactive. For the same compound, the Potency entry in assay [3] is “inactive”. For the same compound, the max response in [7] is -3.91% (inactive) and 1.19% (inactive). For the same compound, in [8], the parasite growth, % of DMSO control turned out to be 87.9%. In addition, the parasite growth remaining, % of DMSO control (lower = more inhibition) in assay [9] was 99.3%. The parasite growth, % of control (lower = inhibition) in [10] was 102%.
Consider `Cc1cnc(NC(=O)C2=C(O)c3ccccc3S(=O)(=O)N2C)s1`, for which the result in [1], in assay [2], in assay [4], in [5], in assay [14] and in assay [6] was inactive. In [7], the max response was 4.3% (inactive) and 13.2% (inactive) and 16.1% (inactive). Moreover, the parasite growth, % of DMSO control in assay [8] is 39%. Further, the parasite growth remaining, % of DMSO control (lower = more inhibition) in [9] came to 86.7%. Also, in [10], the parasite growth, % of control (lower = inhibition) was determined as 61.9%. The compound further registered a growth, % of control in [11] of 78.1%.

The values above are taken from PubChem BioAssay (NCATS).
